PubChem BioAssay AID493220 (National Center for Advancing Translational Sciences (NCATS), 2011)
Results filed as inconclusive are left out. The source made the active and inactive calls. Calls follow the shape of the full dose curve.

Biological target: Polyunsaturated fatty acid lipoxygenase ALOX15 (Homo sapiens) (UniProt P16050)
Test: Inhibitors of 12-hLO (12-human lipoxygenase): 15hLO-1 Cuvette-Based Inhibition Counterscreen Assay for 12hLO Followup Compounds
Settings: purified 15hLO-1, UV 234 nm product formation
Method: Human lipoxygenase 15hLO-1 is a member of the closely related lipoxygenase family of enzymes which catalyze the site-specific oxidation of arachidonic acid to various hormone precursor molecules and as such is a candidate for drug development in a variety of disease areas, such as cancer and inflammation. The enzyme activity of 15hLO-1 was determined by a direct measurement of product formation by monitoring the absorbance at 234 nm in a 2 mL cuvette. IC50 values of inhibitors were obtained by measuring the enzymatic rate at a variety of concentrations (Carroll et al, Segraves et al). A purified preparation of human 15hLO-1 was supplied by Professor Ted Holman, University of California, Santa Cruz. This assay was run against 12hLO followup compounds with the goal of identifying selective 12hLO inhibitors. Assay Provider: Holman, T.R., University of California, Santa Cruz Screening Center PI: Austin, Christopher P. Screening Center: NIH Chemical Genomics Center
For control experiments, 2 mL of substrate buffer (10 uM arachidonic acid / 25 mM HEPES / 0.01% (v/v) Triton X-100, pH 8.0) was aliquoted in a cuvette with a magnetic stir bar. After equilibrium was ensured, an aliquot of inhibitor solvent was added (DMSO), and equilibrium was once again assured. […] 3; No change in absorbance ensured. […] 5; No change in absorbance ensured. […]

Polyunsaturated fatty acid lipoxygenase ALOX15 (Homo sapiens), sequence (P16050 whole entry, looked up): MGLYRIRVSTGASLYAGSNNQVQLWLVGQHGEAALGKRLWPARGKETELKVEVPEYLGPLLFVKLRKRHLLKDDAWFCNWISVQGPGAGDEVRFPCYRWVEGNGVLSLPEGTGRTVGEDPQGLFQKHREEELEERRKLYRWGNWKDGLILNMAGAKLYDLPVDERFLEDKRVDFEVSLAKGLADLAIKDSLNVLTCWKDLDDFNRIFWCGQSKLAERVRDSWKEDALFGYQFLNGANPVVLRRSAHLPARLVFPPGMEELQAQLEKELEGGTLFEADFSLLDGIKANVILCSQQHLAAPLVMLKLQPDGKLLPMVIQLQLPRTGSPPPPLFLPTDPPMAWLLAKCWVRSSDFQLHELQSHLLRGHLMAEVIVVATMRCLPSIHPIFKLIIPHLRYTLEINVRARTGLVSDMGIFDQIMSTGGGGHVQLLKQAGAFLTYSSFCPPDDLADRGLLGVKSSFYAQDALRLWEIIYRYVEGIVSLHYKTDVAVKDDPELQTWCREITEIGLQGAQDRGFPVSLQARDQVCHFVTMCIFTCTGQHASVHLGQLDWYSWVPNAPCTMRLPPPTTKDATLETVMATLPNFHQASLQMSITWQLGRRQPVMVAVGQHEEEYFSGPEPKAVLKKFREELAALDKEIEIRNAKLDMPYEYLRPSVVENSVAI

CC(Oc1ccc(Cl)cc1Cl)C(=O)Nc1ccc(S(=O)(=O)Nc2cnc3ccccc3n2)cc1 (stereo unspecified)
Potency: 30.8 µM (active)
